This is part of a sample that, as a whole, favours compounds with a hit. Of some 83,000 tested, about 20% had one in any assay.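 How to read the values: 0–100, growth inhibition (40 = 60% inhibited); 0, no net growth; -100 to 0, cell death (-40 = 40% of starting cells died; -100 = all dead).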 Values without a mark were called inactive. The source made the active and inactive calls. The calls were made as follows: active = growth percent below 10; inactive = the rest.

The subject of the test is HL-60(TB) leukemia. Kind of test: NCI-60 one-dose screen, 48 h (100 = growth as untreated, 0 = no growth, -100 = all killed). Conditions: 10 µM unless noted.
With `N#C/C(=C\c1c(-c2ccccc2)[nH]c2ccccc12)C(=O)c1ccc(Cl)cc1`, the growth is 12.7%.
In the case of `O=C(O)C#Cc1ccc(Cl)cc1` it was 94.1%; in that of `CCCN1C(=O)/C(=c2\sc3n(c2=O)NC2C(N=3)N(CC)C(=O)N2CC)c2ccccc21` (configuration not stated), -18.4% (active).
As for `COc1cccc(-c2nc3sccn3c2-c2ccnc(NCCNS(=O)(=O)c3ccccc3)c2)c1`, the growth is -18.1% (active).
As to `O=c1ccc2nc(C(F)(F)F)nn(-c3ccccc3)c-2c1`, the growth is -36.6% (active).
In the case of `N#Cc1c(Nc2ccc(F)cc2)n[nH]c1-c1cccs1` it was 95.3%.
`Nc1ccc(F)cc1F`: the growth was 97.9%.
`CNC(=O)c1cc(Oc2ccc(NC(=O)c3nc(S(C)(=O)=O)sc3-c3ccc(F)cc3)cc2)ccn1`: the growth is 27.2%.
As to `N#CC1=C(N)Oc2ccc3ccccc3c2C1c1ccccc1Cl` (configuration not stated), the growth is 0.765% (active).
With `COc1cc(C(=O)N2CCN(C(=O)c3ccco3)CC2)c(N)cc1OCc1ccccc1`, the growth is 99.8%.
For `C=C1CC[C@@H]2[C@](C)(COC(C)=O)[C@H](OC(C)=O)CC[C@@]2(C)[C@@H]1CC(Nc1ccc(S(=O)(=O)Nc2ncccn2)cc1)C1=CCOC1=O` (some centres not stated) the value was -17.2% (active); for `CC1SC(c2ccc(OCc3ccccc3)cc2)N(NC(=O)C(O)(c2ccccc2)c2ccccc2)C1=O` (configuration not stated), 14.5%.
As for `CSCCCNC(=O)c1ccc2c(c1)/C(=C/c1[nH]c(C)cc1C)C(=O)N2`, the growth is 46.1%.
For `Cc1cccc(-[n+]2noc(N)n2)c1` the value was 30.8%; for `O=C(N=c1oc2ccccc2cc1-c1cc2ccccc2[nH]1)Nc1ccc(Cl)cc1`, 78.6%; for `CN1CCCc2cc(/C=C3/SC(=S)N(CCc4ccc(O)cc4)C3=O)ccc21`, 8.87% (active).
For `CN(C)CCS(=O)(=O)Nc1cc(-c2ccc3ncnc(Nc4ccc(F)c(Cl)c4)c3c2)cnc1Cl`, the growth is -15% (active).
As for `COc1cc2c(-c3nc4cc(Cl)c(F)cc4s3)cc(=O)oc2c(C)c1OC`, the growth was -56.2% (active).
Take `CCC1=C[C@H]2CN(CCc3c([nH]c4ccccc34)[C@@](C(=O)OC)(c3cc4c(cc3OC)N(C)[C@H]3[C@@](O)(C(=O)OC)[C@H](OC(C)=O)[C@]5(CC)[C@@H]6C[C@@H]6CN6CC[C@]43[C@@H]65)C2)C1`: the growth was -33.4% (active).
For `C=CC(=O)Nc1cccc(Oc2nc(Nc3ccc(N4CCN(C)CC4)cc3)nc3ccsc23)c1` the value was -62% (active); for `NC(=NCCCOc1ccc(Cl)cc1)Nc1ccc(C(F)(F)F)cc1`, 94.4%.
On to `COc1ccc(S(=O)(=O)Nc2c(/C=C\c3cc(OC)c(OC)c(OC)c3)ccc(OC)c2O)cc1`, for which the growth was -42.3% (active).
For `CCNNC(=O)[C@@H]1[C@H](c2cc(OC)c(OC)c(OC)c2)c2cc3c(cc2[C@H](O)[C@H]1CO)OCO3` the value was -24.1% (active); for `COc1ccc(/C=c2\sc3n(c2=O)NC2C(N=3)N(C)C(=O)N2C)cc1` (configuration not stated), 98.4%; for `CCN(Cc1cccc(S(=O)(=O)[O-])c1)c1ccc(C(=C2C=CC(=[N+](CC)Cc3cccc(S(=O)(=O)O)c3)C=C2)c2ccccc2S(=O)(=O)O)cc1`, 104%.
Regarding `CCOS(=O)(=O)c1ccc([N+](=O)[O-])cc1`, the growth was 95.9%.
With `CCN(CC)CCC(CNc1ccnc2cc(Cl)ccc12)c1ccc(Cl)cc1` (configuration not stated), the growth is -53.9% (active).
As to `COc1ccc2c(c1)c(-c1nn3cc(-c4cccs4)nc3s1)cn2C`, the growth was 82.7%.
`COc1cc(/C=N/Nc2ccc(Br)cc2)cc(OC)c1OC`: the growth was 33%.
For `CCOC(=O)CCCC(=O)OCC`, the growth was 102%.
In the case of `Cc1cccc[n+]1C1c2ccccc2-c2ccccc21` it was 92%; in that of `O=C(Nc1cccc(Cl)c1)Nc1cccc(Cl)c1`, 43.9%.
For `CN1C(=O)N(C)C2C1NC(=S)N2/N=C/C=C/c1ccccc1[N+](=O)[O-]` (configuration not stated), the growth was -34.9% (active).
In the case of `COc1ccc2c(O)cc3c(c2c1)[C@H](CCl)CN3C(=O)c1cc2cc(NC(=O)CCN3CCOCC3)ccc2[se]1`, the growth is 66%.
For `CCN(CCCCCCCCCCN1CC(=O)N(CCCCCCCCCCN(CC)Cc2ccccc2OC)CC1=O)Cc1ccccc1OC` the value was -67.9% (active); for `Cn1cc(-c2csc(-c3cn(C)c4ncccc34)n2)c2cc(F)cnc21`, 86.4%; for `C/C(=C(/c1ccccc1)c1ccc(N2C(=O)c3cccc4c(N5CCN(C)CC5)ccc(c34)C2=O)cc1)c1ccccc1`, 99.3%.

(Values after PubChem BioAssay (NCI).)
